Source: PubChem BioAssay (NCI)
Compounds without any hit were thinned out: in the full panel of roughly 83,000, 20% have a hit.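 Cell lines were cultured in 96-well plates, exposed to a single compound concentration, and assessed for percent growth 48 hours later.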 A number with no mark means an inactive call. The source made the active and inactive calls. Rule for the calls: active = growth percent below 10; inactive = the rest.

How the values were obtained:
Assay in all cases: NCI-60 one-dose screen, 48 h (100 = growth as untreated, 0 = no growth, -100 = all killed)
Settings in all cases: 10 µM unless noted
DU-145 prostate = tested on: DU-145 prostate
K-562 leukemia = tested on: K-562 leukemia
MALME-3M melanoma = tested on: MALME-3M melanoma
MDA-MB-231 breast = tested on: MDA-MB-231 breast
RXF 393 renal = tested on: RXF 393 renal
SF-268 CNS = tested on: SF-268 CNS
SF-295 CNS = tested on: SF-295 CNS
SF-539 CNS = tested on: SF-539 CNS
UACC-257 melanoma = tested on: UACC-257 melanoma
M14 melanoma = tested on: M14 melanoma
HCT-15 colon = tested on: HCT-15 colon
HT29 colon = tested on: HT29 colon
SNB-75 CNS = tested on: SNB-75 CNS
SNB-19 CNS = tested on: SNB-19 CNS
U251 CNS = tested on: U251 CNS
SK-MEL-5 melanoma = tested on: SK-MEL-5 melanoma
UACC-62 melanoma = tested on: UACC-62 melanoma
LOX IMVI melanoma = tested on: LOX IMVI melanoma
SK-MEL-28 melanoma = tested on: SK-MEL-28 melanoma
PC-3 prostate = tested on: PC-3 prostate

[2H]C([2H])([2H])Oc1ccc(F)cc1/C=C/C(=O)/C=C(O)/C=C/c1cc(F)ccc1OC([2H])([2H])[2H]
growth (DU-145 prostate): 95.3%
growth (K-562 leukemia): 84%
growth (MALME-3M melanoma): 104%
growth (MDA-MB-231 breast): 108%
growth (RXF 393 renal): 103%
growth (SF-268 CNS): 89.8%
growth (SF-295 CNS): 103%
growth (SF-539 CNS): 107%
growth (UACC-257 melanoma): 89.6%
growth (M14 melanoma): 85.1%
growth (HCT-15 colon): 79.9%
growth (HT29 colon): 98.8%
growth (SNB-75 CNS): 94.9%
growth (SNB-19 CNS): 91.8%
growth (U251 CNS): 76.8%
growth (SK-MEL-5 melanoma): 92.8%
growth (UACC-62 melanoma): 80.6%
growth (LOX IMVI melanoma): 85.1%
growth (SK-MEL-28 melanoma): 116%

C[C@@H]1O[C@@H](O[C@@H]2C[C@H](c3ccc4c(c3O)C(=O)C3=C(C4=O)[C@@]4(O)C(=O)C[C@](C)(O)C[C@@]4(O)C=C3)O[C@H](C)[C@H]2O)CC[C@@H]1O[C@H]1C[C@@H](O)[C@H](O)[C@@H](C)O1
growth (DU-145 prostate): 110%
growth (K-562 leukemia): 94.4%
growth (MALME-3M melanoma): 65.4%
growth (MDA-MB-231 breast): 105%
growth (RXF 393 renal): 113%
growth (SF-268 CNS): 87%
growth (SF-295 CNS): 102%
growth (SF-539 CNS): 100%
growth (UACC-257 melanoma): 98.4%
growth (M14 melanoma): 110%
growth (HCT-15 colon): 94.8%
growth (HT29 colon): 108%
growth (SNB-75 CNS): 90.7%
growth (SNB-19 CNS): 100%
growth (PC-3 prostate): 96%
growth (SK-MEL-5 melanoma): 101%
growth (UACC-62 melanoma): 97.8%
growth (LOX IMVI melanoma): 94.6%
growth (SK-MEL-28 melanoma): 116%

CCCCCCCC/C=C\CCCCCCCCOc1ccc(CC(=O)NCC[N+]2(C)CCOCC2)cc1
growth (DU-145 prostate): 88.5%
growth (K-562 leukemia): 62.8%
growth (MALME-3M melanoma): 80.9%
growth (MDA-MB-231 breast): 68%
growth (RXF 393 renal): -38.6% (active)
growth (SF-268 CNS): 70.2%
growth (SF-295 CNS): 85.7%
growth (SF-539 CNS): 81.1%
growth (UACC-257 melanoma): 96.9%
growth (M14 melanoma): 81.4%
growth (HCT-15 colon): 90.8%
growth (HT29 colon): 36.9%
growth (SNB-75 CNS): 41.2%
growth (SNB-19 CNS): 38.7%
growth (PC-3 prostate): 12.5%
growth (SK-MEL-5 melanoma): 99%
growth (UACC-62 melanoma): 57.5%
growth (LOX IMVI melanoma): 84.2%
growth (SK-MEL-28 melanoma): 93.7%

CC1C(/C=N/NC(N)=S)C(C#N)(C#N)C1(C#N)C#N (stereo unspecified)
growth (DU-145 prostate): 96.8%
growth (K-562 leukemia): 84.1%
growth (MALME-3M melanoma): 103%
growth (MDA-MB-231 breast): 106%
growth (RXF 393 renal): 106%
growth (SF-268 CNS): 91.4%
growth (SF-295 CNS): 107%
growth (SF-539 CNS): 111%
growth (UACC-257 melanoma): 96.3%
growth (M14 melanoma): 102%
growth (HCT-15 colon): 109%
growth (HT29 colon): 110%
growth (SNB-75 CNS): 92.7%
growth (SNB-19 CNS): 101%
growth (PC-3 prostate): 92.9%
growth (SK-MEL-5 melanoma): 104%
growth (UACC-62 melanoma): 96.9%
growth (LOX IMVI melanoma): 109%

COc1ccc(C[n+]2c3ccccc3n3c4ccc(N)cc4ccc32)c(OC)c1OC
growth (DU-145 prostate): 81%
growth (K-562 leukemia): 42%
growth (MALME-3M melanoma): 49.6%
growth (MDA-MB-231 breast): 75.5%
growth (RXF 393 renal): 69.7%
growth (SF-268 CNS): 35%
growth (SF-295 CNS): 65.6%
growth (SF-539 CNS): 52.2%
growth (UACC-257 melanoma): 3.35% (active)
growth (M14 melanoma): 87.5%
growth (HCT-15 colon): 101%
growth (HT29 colon): 39.2%
growth (SNB-75 CNS): 61.4%
growth (SNB-19 CNS): 15.5%
growth (U251 CNS): 8.81% (active)
growth (SK-MEL-5 melanoma): 42.6%
growth (UACC-62 melanoma): 60.1%
growth (LOX IMVI melanoma): 85.2%
growth (SK-MEL-28 melanoma): 64.5%

CC1C=CC(OC(=O)C(C)(O)CCC(O)(C(=O)OC2CC(O)C(C(C)C)CC2(C)O)C(C)C)(C(C)C)CC1 (stereo unspecified)
growth (DU-145 prostate): -89% [4.63 µM] (active)
growth (K-562 leukemia): -61.1% [4.63 µM] (active)
growth (MALME-3M melanoma): -71.5% [4.63 µM] (active)
growth (MDA-MB-231 breast): -59.7% [4.63 µM] (active)
growth (RXF 393 renal): -87.3% [4.63 µM] (active)
growth (SF-268 CNS): -43.9% [4.63 µM] (active)
growth (SF-295 CNS): -86.9% [4.63 µM] (active)
growth (SF-539 CNS): -95.5% [4.63 µM] (active)
growth (UACC-257 melanoma): -88% [4.63 µM] (active)
growth (M14 melanoma): -74.8% [4.63 µM] (active)
growth (HCT-15 colon): -68.5% [4.63 µM] (active)
growth (HT29 colon): -39.6% [4.63 µM] (active)
growth (SNB-75 CNS): -45.9% [4.63 µM] (active)
growth (SNB-19 CNS): -75% [4.63 µM] (active)
growth (PC-3 prostate): -84.9% [4.63 µM] (active)
growth (SK-MEL-5 melanoma): -99.8% [4.63 µM] (active)
growth (UACC-62 melanoma): -88.9% [4.63 µM] (active)
growth (LOX IMVI melanoma): -88.4% [4.63 µM] (active)
growth (SK-MEL-28 melanoma): -96.9% [4.63 µM] (active)

COc1ccccc1N(C(C)=O)C1=C(Cl)C(=O)c2ccccc2C1=O
growth (DU-145 prostate): 38.1%
growth (K-562 leukemia): -13.2% (active)
growth (MALME-3M melanoma): 43.3%
growth (MDA-MB-231 breast): 10.5%
growth (RXF 393 renal): -29.1% (active)
growth (SF-268 CNS): 30.1%
growth (SF-295 CNS): -36% (active)
growth (SF-539 CNS): -30.9% (active)
growth (UACC-257 melanoma): -7.02% (active)
growth (M14 melanoma): 11.7%
growth (HCT-15 colon): 4.27% (active)
growth (HT29 colon): 6.98% (active)
growth (SNB-75 CNS): 24.8%
growth (SNB-19 CNS): 34%
growth (PC-3 prostate): 3.3% (active)
growth (SK-MEL-5 melanoma): -69.9% (active)
growth (UACC-62 melanoma): -35.3% (active)
growth (LOX IMVI melanoma): 4.88% (active)
growth (SK-MEL-28 melanoma): 21.2%

COc1ccc(C2=CN3CC=CC3CC2=O)cc1 (stereo unspecified)
growth (DU-145 prostate): 98.9%
growth (K-562 leukemia): 98.4%
growth (MALME-3M melanoma): 81.6%
growth (MDA-MB-231 breast): 105%
growth (RXF 393 renal): 110%
growth (SF-268 CNS): 98.2%
growth (SF-295 CNS): 93.3%
growth (SF-539 CNS): 95%
growth (UACC-257 melanoma): 92.9%
growth (M14 melanoma): 106%
growth (HCT-15 colon): 95.2%
growth (HT29 colon): 90.5%
growth (SNB-75 CNS): 90.9%
growth (SNB-19 CNS): 105%
growth (U251 CNS): 94.5%
growth (SK-MEL-5 melanoma): 100%
growth (UACC-62 melanoma): 105%
growth (LOX IMVI melanoma): 104%
growth (SK-MEL-28 melanoma): 102%
